Shown are actives, neighbours in structure and some others; about 7.5% of the full set was active somewhere.
ELG1 genotox – inducers of genotoxicity in HEK293T ELG1-luciferase cells | Potency, µM (highest dose often 46 µM), for the others: at the top dose activity change, positive = activation, most hits filed as activators | AID 504466 | 330,000 compounds, 1.3% hits | HEK293T ELG1-luciferase reporter, luminescence, 16 h; further: % of control where 0% means no effect; nearly all actives have a fitted effect of over 60% in size
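DMSO vehicle served as control against compound-treated ELG1-luciferase HEK293T cells; exposure lasted 16 hr at 37 °C and 5% CO2, followed by ONE-Glo luminescence detection after 30 min.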
Rab9 promoter act – Rab9 promoter activation. AID 485297. 320,000 compounds, 2.8% hits. Potency, µM (top dose mostly 9.22 µM), for the others: at the top dose activation, negative = inhibition, hits mostly activators. Huh7 Rab9 promoter-luciferase reporter, luminescence, 24 h; further: % of control where 0% means no effect; nearly all actives have a fitted effect of over 60% in size
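Steps: seed 1500 Huh7 Rab9-luc cells per well, rest 2 h at 37 °C; add compound in DMSO; incubate 24 h; add luciferase reagent, 10 min ambient; read luminescence.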
NPC1 prom act – activates the NPC1 promoter. AID 485313. Potency, µM (series often up to 9.22 µM), for the others: at the highest dose activation, usual class: activators. 320,000 compounds, 2.4% hits. Huh7 NPC1 promoter luciferase reporter, 24 h; further: % of control where 0% means no effect; nearly all actives have a fitted effect of over 60% in size
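NPC1 promoter–luciferase Huh7 cells; 24 h compound; luminescence.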
FLuc counter – inhibits or activates purified firefly luciferase, miR-21 counter-screen | purified FLuc, Km substrates, luminescence inhibition | AID 588342 | Potency, µM (doses to about 57.5 µM), for the others: top-dose activity change, negative = inhibition, hits mostly inhibitors | P08659 | 360,000 compounds, 6.9% hits;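 further: plate controls were vehicle for no effect and reference inhibitor for full effect; nearly all actives have a fitted effect of over 55% in size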
Target sequence (P08659 whole entry, looked up): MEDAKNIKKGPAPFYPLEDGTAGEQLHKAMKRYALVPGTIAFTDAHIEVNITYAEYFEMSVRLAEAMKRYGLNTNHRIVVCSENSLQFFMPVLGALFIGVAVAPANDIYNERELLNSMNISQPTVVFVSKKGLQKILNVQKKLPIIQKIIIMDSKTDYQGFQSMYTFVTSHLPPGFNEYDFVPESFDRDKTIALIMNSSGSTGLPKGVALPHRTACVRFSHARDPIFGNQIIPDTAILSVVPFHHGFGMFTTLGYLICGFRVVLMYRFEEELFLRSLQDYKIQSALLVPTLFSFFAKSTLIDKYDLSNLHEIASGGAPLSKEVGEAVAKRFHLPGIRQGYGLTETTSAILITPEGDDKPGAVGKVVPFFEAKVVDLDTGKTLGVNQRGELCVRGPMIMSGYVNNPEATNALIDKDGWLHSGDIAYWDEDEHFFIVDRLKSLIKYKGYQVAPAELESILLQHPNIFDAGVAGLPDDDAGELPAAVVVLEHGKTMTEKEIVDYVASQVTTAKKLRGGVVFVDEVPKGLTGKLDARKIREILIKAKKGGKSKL
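Purified P. pyralis luciferase, 10 nM final, with Km-level 10 uM D-luciferin and 10 uM ATP in 50 mM Tris acetate pH 7.5, 10 mM Mg acetate, 0.01% Tween-20, 0.05% BSA; 6-point qHTS titration about 60 µM downward; luminescence read.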
SMN2 splice up – enhancers of SMN2 splice variant expression; 210,000 compounds, 2.8% hits; AID 1458; HEK293 SMN2-luciferase splicing reporter, luminescence, 30-36 h; Potency, µM (top dose mostly 46.1 µM), without a hit: top-dose activity change, positive = activation, most hits filed as activators; further: % of control where 0% means no effect; nearly all actives have a fitted effect of over 55% in size
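HEK293 cells carry an SMN2 […]–luciferase reporter in which exon 7 inclusion puts luciferase in frame. Cells were plated 10-12 h before compound addition, then incubated 30-36 h at 37C. ONE-Glo luminescence was read; sodium butyrate at 4.5 mM final served as control.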
Luc counter – counter-screen: inhibitors of Kinase-Glo firefly luciferase. Kinase-Glo luciferase, ATP luminescence, 8 min. 200,000 compounds, 0.28% hits. Q27757. Potency, µM (doses to about 38.3 µM), without a hit: at the top dose activity change, negative = inhibition, actives largely listed as inhibitors. AID 1379; further: on the % scale 0 is the no-effect control and ±100 the full control effect; nearly all actives have a fitted effect of over 60% in size
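Compounds were added to a substrate mix at pH 7.2 (50 mM imidazole, 10 uM ATP, within the enzyme's linear range), followed by Kinase-Glo detection reagent; luminescence was measured after 8 minutes at ambient temperature.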
Active calls of the source: *. The call rests on the fitted dose curve; in most records, active means well fitted curve in the direction sought with a large enough effect; inconclusive means small, poorly fitted or top-dose-only effect, or another doubt; inactive means no such curve, though single readings can be large; an effect the other way counts as inactive or inconclusive. Potency means the concentration at half of the fitted maximal effect.

For Cc1nc(NC(=O)c2ccccc2)sc1-c1csc(NCc2ccco2)n1 the results were ELG1 genotox -1%, Rab9 promoter act -1%, NPC1 prom act 2%, FLuc counter 13µM*, SMN2 splice up -11% and Luc counter -8%.
CCn1c(SCc2ccc(C(=O)Nc3nccs3)cc2)nnc1-c1ccc(N)cc1 was read as ELG1 genotox -5%, Rab9 promoter act 0%, NPC1 prom act 12%, FLuc counter 17µM*, SMN2 splice up 15% and Luc counter -5%.
`CC(C)Cc1nnc(NC(=O)c2cc([N+](=O)[O-])ccc2N2CCOCC2)s1` gave ELG1 genotox -4%, Rab9 promoter act 15%, NPC1 prom act 14% and FLuc counter -1%.
Screening O=C(O)c1ccc(-n2ncc3c2/C(=C/c2cccc([N+](=O)[O-])c2)CC3)cc1 returned ELG1 genotox 15%, Rab9 promoter act 2.8µM*, NPC1 prom act 1.6µM* and FLuc counter 11µM*.
`O=C(c1cn(-c2ccccc2)nc1-c1ccc(Br)cc1)N1CCOCC1` gave ELG1 genotox 1%, Rab9 promoter act -2%, NPC1 prom act -3%, FLuc counter -4%, SMN2 splice up -2% and Luc counter 0%.
`Cc1ccc(Nc2ncnc3ccccc23)cc1` gave ELG1 genotox 17%, Rab9 promoter act 1.8µM*, NPC1 prom act inconclusive, FLuc counter 12µM* and Luc counter -6%.
For O=S(=O)(Nc1cccc2ccccc12)c1ccccc1 the results were ELG1 genotox 2%, Rab9 promoter act 8%, NPC1 prom act 5% and FLuc counter -6%.
O=C(O)c1cc(-c2ccc(-c3c(-c4ccc5c(c4)OCO5)noc3-c3ccsc3)cc2)nc2ccccc12 was read as ELG1 genotox 3%, Rab9 promoter act 21%, NPC1 prom act inconclusive and FLuc counter 19µM*.
CCOC(=O)c1cccc(Nc2ccc3cc(S(=O)(=O)N4CCCCC4)ccc3n2)c1 was read as FLuc counter -1%.
Screening CC(Sc1nnc(-c2cccs2)n1N)C(=O)NCC1CCCO1 (centres undefined) returned ELG1 genotox 4%, Rab9 promoter act -3%, NPC1 prom act -6% and FLuc counter 4%.
For O=C(N/N=C1\CCCc2ccccc21)c1cccc(Br)c1 the results were ELG1 genotox 4%, Rab9 promoter act 15%, NPC1 prom act 20%, FLuc counter inconclusive, SMN2 splice up inconclusive and Luc counter -1%.
